{"source": "ChEMBL document CHEMBL1857833", "about": "“Screening and optimization of specific chemical series against human African Trypanosomiasis (HAT)”", "note": "Screen size: about 4,400 compounds; about 390 (8.9%) showed an effect of 50% or more. Many of the other results were omitted from the sample, so strong results are more common in it than they were.", "data": [{"tested_on": "Trypanosoma brucei", "test": "DNDI: Inhibition of Human African Trypanosomiasis, SBRI 427, in vitro at 2 ug.mL-1", "type": "functional", "units": {"% inhibition": "%"}, "values": [{"smiles": "Cc1cc(C)cc(Oc2ccc(/C(=N/O)NCC3CCCCC3)cn2)c1", "% inhibition": 21}, {"smiles": "Cc1cc(C)cc(CN/C(=N\\O)c2ccnc(Oc3cccc(F)c3)c2)c1", "% inhibition": 11}, {"smiles": "Cc1ccc(/C(=N/O)NCC(C)(C)C)c(OCc2cccc(F)c2)n1", "% inhibition": 96}, {"smiles": "COc1cc(CNCc2coc(-c3ccc(O)cc3)n2)cc(OC)c1", "% inhibition": 8}, {"smiles": "COc1ccc(Oc2nc(C)ccc2/C(=N/O)NCc2cccc(OC)c2)cc1", "% inhibition": 25}, {"smiles": "O/N=C(\\NCC1CC1)c1cccnc1OCc1ccccc1", "% inhibition": 99}, {"smiles": "Cc1ccc(/C(=N/O)NCc2ccccc2C)c(Oc2cccc(C(C)C)c2)n1", "% inhibition": 2}, {"smiles": "COCCN(/C(=N\\O)c1ccc(C)nc1OCc1ccccc1F)C(C)C", "% inhibition": 18}, {"smiles": "O/N=C(\\NCc1ccncc1)c1ccc(Oc2ccc3oc4ccccc4c3c2)nc1", "% inhibition": -14}, {"smiles": "Cc1ccc(/C(=N/O)NCc2cccnc2)c(Oc2c(F)c(F)cc(F)c2F)n1", "% inhibition": 35}, {"smiles": "Clc1ccc(-c2nc(Cn3cnc(-c4ccccc4)c3)co2)c(Cl)c1", "% inhibition": 7}, {"smiles": "Cc1ccc(/C(=N/O)NCc2cc(F)cc(F)c2)c(OCc2cccc(F)c2)n1", "% inhibition": -12}, {"smiles": "CC(CCc1ccccc1)NCc1coc(-c2ccccc2Cl)n1", "note": "(stereo not given)", "% inhibition": 8}, {"smiles": "CN(Cc1ccco1)/C(=N\\O)c1cccnc1OCc1ccccc1F", "% inhibition": 5}, {"smiles": "CCc1ccc(Oc2ncccc2/C(=N/O)NCc2cccnc2)cc1", "% inhibition": 3}, {"smiles": "Cc1ccccc1-c1nc(CNCCC2=CCCCC2)co1", "% inhibition": 10}, {"smiles": "Cc1cc(C)cc(CN/C(=N\\O)c2cccnc2Oc2c(F)cccc2F)c1", "% inhibition": 100}, {"smiles": "CCC(CC)CNCc1coc(-c2ccccc2Br)n1", "% inhibition": 1}, {"smiles": "Cc1ccc(/C(=N/O)N2CCCc3ccccc32)c(Oc2cccc(F)c2)n1", "% inhibition": 93}, {"smiles": "CC(C)c1ccc(N/C(=N\\O)c2cccnc2OCC(F)(F)F)cc1", "% inhibition": 1}, {"smiles": "Cc1ccc(/C(=N/O)N(C)c2ccccc2)c(OCc2ccccc2F)n1", "% inhibition": -4}, {"smiles": "COc1ccc(Oc2nc(C)ccc2/C(=N/O)NC2CCCC2)cc1", "% inhibition": 101}, {"smiles": "COc1cc(CNCc2coc(-c3ccccc3Br)n2)cc(OC)c1OC", "% inhibition": -33}, {"smiles": "COc1ccc(Oc2cc(/C(N)=N/O)ccn2)cc1", "% inhibition": 19}, {"smiles": "Cc1ccc([C@@H](C)NCc2coc(-c3ccc(OC(F)(F)F)cc3)n2)cc1", "% inhibition": -17}, {"smiles": "COc1ccc(Oc2ncccc2/C(=N/O)NC2CCc3ccccc32)cc1", "note": "(stereo not given)", "% inhibition": 97}, {"smiles": "COc1ccc(CN/C(=N\\O)c2cccnc2Oc2cc(Cl)ccc2Cl)cc1", "% inhibition": 5}, {"smiles": "C=CCc1ccc(Oc2ncccc2/C(N)=N/O)c(OC)c1", "% inhibition": 18}, {"smiles": "CCOc1ccc(Oc2cc(/C(=N/O)N3CCC4CCCCC4C3)ccn2)cc1", "note": "(stereo not given)", "% inhibition": 16}, {"smiles": "COc1ccc(Oc2cc(/C(=N/O)NCC(C)C)ccn2)cc1", "% inhibition": 93}, {"smiles": "Cc1ccc(Oc2ncccc2/C(=N/O)NCc2cccnc2)c2c1CCC2", "% inhibition": 6}, {"smiles": "Cc1ccc(/C(=N/O)N2CCSCC2)c(Oc2ccc3ccccc3c2)n1", "% inhibition": 12}, {"smiles": "Cc1ccc(Oc2ncccc2/C(N)=N/O)cc1", "% inhibition": 21}, {"smiles": "CCOC(=O)CC(C)NCc1coc(-c2ccc(Cl)cc2Cl)n1", "note": "(stereo not given)", "% inhibition": -1}, {"smiles": "CCC(CC)N/C(=N\\O)c1ccc(C)nc1Oc1cccc(C(C)C)c1", "% inhibition": 6}, {"smiles": "COc1ccc(CN/C(=N\\O)c2cccnc2Oc2ccc3c(c2)CCCC3)cc1", "% inhibition": 8}, {"smiles": "CCOc1ccccc1-c1nc(CN2CCCCCC2)co1", "% inhibition": 7}, {"smiles": "CCC(CC)N/C(=N\\O)c1cccnc1Oc1ccccc1OC", "% inhibition": 76}, {"smiles": "CC(C)c1cccc(Oc2cc(/C(=N/O)N3CCN(c4ccccc4)CC3)ccn2)c1", "% inhibition": 86}, {"smiles": "COc1ccc(N2CCN(Cc3coc(-c4ccccc4Cl)n3)CC2)cc1", "% inhibition": -8}, {"smiles": "COc1ccccc1CN/C(=N\\O)c1ccc(Oc2cc(C)cc(C)c2)nc1", "% inhibition": -8}, {"smiles": "C=C(C)CN(CC)Cc1coc(-c2cccc3ccccc23)n1", "% inhibition": -7}, {"smiles": "COc1ccc(-c2nc(CN3CCC(C)CC3)co2)cc1", "% inhibition": 12}, {"smiles": "CCOc1ccccc1CN/C(=N\\O)c1cccnc1Oc1ccc(OC)cc1", "% inhibition": 98}, {"smiles": "CC(CNCc1coc(-c2cccc3ccccc23)n1)c1ccccc1", "note": "(stereo not given)", "% inhibition": 8}, {"smiles": "CN(Cc1coc(-c2ccccc2Cl)n1)CC1OCCO1", "% inhibition": 8}, {"smiles": "CCOC(=O)N1CCN(Cc2coc(-c3ccccc3Cl)n2)CC1", "% inhibition": 8}, {"smiles": "CC(C)(C)c1ccc(-c2nc(CNCC3CC3)co2)cc1", "% inhibition": 99}, {"smiles": "CCN(Cc1coc(-c2cccc3ccccc23)n1)C(C)C", "% inhibition": -1}, {"smiles": "CC(C)N/C(=N\\O)c1cccnc1Oc1ccc2ccccc2c1", "% inhibition": 21}, {"smiles": "O/N=C(\\NCC1CCCCC1)c1ccnc(Oc2ccc(F)c(Cl)c2)c1", "% inhibition": 5}, {"smiles": "CC(C)COc1ncccc1/C(=N/O)NC1CCCC1", "% inhibition": 97}, {"smiles": "CCOc1ccccc1Oc1ncccc1/C(=N/O)n1cnc(C)c1", "% inhibition": 16}, {"smiles": "CCCCC(CC)CNCc1coc(-c2ccc(C)cc2)n1", "note": "(stereo not given)", "% inhibition": 10}, {"smiles": "Cc1ccc(/C(=N/O)NCc2ccc(C)o2)c(Oc2ccc3oc4ccccc4c3c2)n1", "% inhibition": 9}, {"smiles": "COc1ccc(Oc2ncccc2/C(=N/O)NCc2ccccc2OC)cc1", "% inhibition": 94}, {"smiles": "COc1cc(-c2nc(CN3CCN(c4cc(C)nc5ccccc45)CC3)co2)cc(OC)c1OC", "% inhibition": 10}, {"smiles": "NCCc1cn(Cc2coc(-c3cccc4ccccc34)n2)cn1", "% inhibition": 73}, {"smiles": "CCCCN(CCC#N)Cc1coc(-c2ccc(C)cc2)n1", "% inhibition": -2}, {"smiles": "c1ccc2c(-c3nc(CNCCN4CCCCC4)co3)cccc2c1", "% inhibition": 14}, {"smiles": "CC(NCc1coc(-c2ccc(OC(F)(F)F)cc2)n1)c1cccc2ccccc12", "note": "(stereo not given)", "% inhibition": -34}, {"smiles": "NCCc1cn(Cc2coc(-c3ccc(Cl)cc3Cl)n2)cn1", "% inhibition": 75}, {"smiles": "Cc1ccccc1CN/C(=N\\O)c1ccnc(Oc2ccc(F)c(Cl)c2)c1", "% inhibition": 14}, {"smiles": "N#CCCN(Cc1coc(-c2ccc(Cl)cc2Cl)n1)C1CCCCC1", "% inhibition": 3}, {"smiles": "COc1ccc(-c2nc(CN3CCCCC3)co2)cc1", "% inhibition": 4}, {"smiles": "Fc1cccc(-c2nc(CNCc3cccc4ccccc34)co2)c1", "% inhibition": 17}, {"smiles": "Brc1ccccc1-c1nc(CNC2CCCCCC2)co1", "% inhibition": -20}, {"smiles": "O/N=C(\\NCC1CCCCC1)c1cccnc1Oc1c(F)cccc1F", "% inhibition": 99}, {"smiles": "Cc1ccc(/C(=N/O)NC2CC2)c(OCc2ccncc2)n1", "% inhibition": 19}, {"smiles": "Cc1ccc(/C(=N/O)NCC2CCCO2)c(Oc2ccc(F)c(F)c2)n1", "note": "(stereo not given)", "% inhibition": 8}, {"smiles": "O/N=C(\\NCc1cc(F)ccc1F)c1ccc(Oc2ccc(Cl)cc2)nc1", "% inhibition": -8}, {"smiles": "Brc1ccc(-c2nc(CNCCc3ccccn3)co2)cc1", "% inhibition": -9}, {"smiles": "Cc1cc(C)cc(Oc2nc(C)ccc2/C(=N/O)N2c3ccccc3CCC2C)c1", "note": "(stereo not given)", "% inhibition": 98}, {"smiles": "Cc1cc(N/C(=N\\O)c2ccc(C)nc2Oc2ccc3oc4ccccc4c3c2)on1", "% inhibition": 20}, {"smiles": "O/N=C(\\NCc1cc(F)ccc1F)c1ccc(Oc2cccc3cccnc23)nc1", "% inhibition": 4}, {"smiles": "Cc1ccc(/C(=N/O)N2CCC=N2)c(Oc2cccc(F)c2)n1", "% inhibition": 21}, {"smiles": "Cc1cc(C)cc(CN/C(=N\\O)c2ccc(Oc3cccc(C)c3)nc2)c1", "% inhibition": 19}, {"smiles": "CC(C)(C)COc1ncccc1/C(=N/O)NCCN1CCOCC1", "% inhibition": 6}, {"smiles": "COCC(C)NCc1coc(-c2ccc(Cl)cc2Cl)n1", "note": "(stereo not given)", "% inhibition": 2}, {"smiles": "Fc1cccc(-c2nc(CNC3CCc4ccccc43)co2)c1", "note": "(stereo not given)", "% inhibition": 13}, {"smiles": "COc1cccc(Oc2ccc(/C(=N/O)NC3CCCCC3)cn2)c1", "% inhibition": 98}, {"smiles": "Cc1ccc2cccc(Oc3ccc(/C(=N/O)NC4CCCCC4)cn3)c2n1", "% inhibition": 99}, {"smiles": "Cc1ccc(CN/C(=N\\O)c2cccnc2Oc2ccc3ccccc3c2)o1", "% inhibition": 19}, {"smiles": "CSc1ccc(Oc2cc(/C(=N/O)NCc3c(F)cccc3F)ccn2)cc1", "% inhibition": 19}, {"smiles": "Cc1ccc(-c2nc(CNCC(C)(C)CN(C)C)co2)cc1", "% inhibition": 10}, {"smiles": "COCCN/C(=N\\O)c1cccnc1Oc1ccc(OC)cc1", "% inhibition": 8}, {"smiles": "CC(C)COc1ncccc1/C(=N/O)N1C(C)CCC1C", "note": "(stereo not given)", "% inhibition": -2}, {"smiles": "CCC(C)(C)N/C(=N\\O)c1ccc(Oc2cccc3ccccc23)nc1", "% inhibition": 95}, {"smiles": "CCOC(=O)C1CCCN(Cc2coc(-c3cc(OC)c(OC)c(OC)c3)n2)C1", "note": "(stereo not given)", "% inhibition": -16}, {"smiles": "COc1ccc(-c2nc(CNC[C@@H]3CC[C@H]4C[C@@H]3C4(C)C)co2)cc1", "% inhibition": 97}, {"smiles": "CCN(CC)c1cccc(Oc2ncccc2/C(=N/O)N2CCCC2)c1", "% inhibition": -7}, {"smiles": "Cc1ccccc1-c1nc(CN(Cc2ccccc2)C(C)C)co1", "% inhibition": 7}, {"smiles": "CCOc1ccc(-c2nc(CNC3C[C@@H]4C[C@H]([C@H]3C)C4(C)C)co2)cc1", "note": "(stereo not given in full)", "% inhibition": 78}, {"smiles": "CCCCC(CC)CNCc1coc(-c2ccccc2Br)n1", "note": "(stereo not given)", "% inhibition": 8}, {"smiles": "Cc1ccc(/C(=N/O)NC2CCCC2)c(Oc2cccc(C(C)C)c2)n1", "% inhibition": 3}, {"smiles": "Cc1ccc(/C(=N/O)NCc2cc(F)cc(F)c2)c(Oc2cccc(F)c2)n1", "% inhibition": 28}, {"smiles": "CC(C)c1cccc(Oc2cc(/C(=N/O)N3CCC=N3)ccn2)c1", "% inhibition": 53}, {"smiles": "CC1CCC(N/C(=N\\O)c2ccnc(Oc3cccc4cnccc34)c2)CC1", "note": "(stereo not given)", "% inhibition": 10}, {"smiles": "Cc1ccc(/C(=N/O)N2CCCC2)c(Oc2ccc3ccccc3c2)n1", "% inhibition": 25}, {"smiles": "Clc1ccc(-c2nc(CNCc3ccncc3)co2)c(Cl)c1", "% inhibition": 9}, {"smiles": "Cc1ccc(Oc2nc(C)ccc2/C(=N/O)NCc2ccco2)cc1", "% inhibition": 37}, {"smiles": "Cc1ccc(-c2nc(CNc3cc(C)nn3-c3ccccc3)co2)cc1", "% inhibition": 10}, {"smiles": "CCC(C)(C)N/C(=N\\O)c1ccc(C)nc1Oc1ccc(F)c(F)c1", "% inhibition": 11}, {"smiles": "CC1CC(N/C(=N\\O)c2cccnc2OCC(C)(C)C)CC(C)(C)C1", "note": "(stereo not given)", "% inhibition": 44}, {"smiles": "Brc1ccc(-c2nc(CNC3CCN(Cc4ccccc4)C3)co2)cc1", "note": "(stereo not given)", "% inhibition": 2}, {"smiles": "CCCN(CC1CC1)/C(=N\\O)c1cccnc1Oc1ccccc1SC", "% inhibition": 30}, {"smiles": "O/N=C(\\NCc1ccccc1)c1cccnc1Oc1ccc(F)cc1Cl", "% inhibition": 94}, {"smiles": "CCC(CC)N/C(=N\\O)c1ccc(C)nc1Oc1cccc(F)c1", "% inhibition": 88}, {"smiles": "CC(C)(C)COc1ncccc1/C(=N/O)N1CCCc2ccccc21", "% inhibition": 100}, {"smiles": "Cc1ccc(/C(=N/O)N2CCN(c3ccccc3)CC2)c(Oc2ccc(F)cc2)n1", "% inhibition": 20}, {"smiles": "COc1cccc(-c2nc(CN3CCN(c4ccccn4)CC3)co2)c1", "% inhibition": -9}, {"smiles": "COc1cc(C)ccc1Oc1nc(C)ccc1/C(=N/O)Nc1ccccc1", "% inhibition": -6}, {"smiles": "CCN(Cc1coc(-c2ccccc2Cl)n1)c1ccc(C)cc1", "% inhibition": -3}, {"smiles": "COc1ccc(Oc2ncccc2/C(=N/O)NCC2CCCCC2)cc1", "% inhibition": 93}, {"smiles": "CC(C)COc1ncccc1/C(=N/O)NCC1CCCO1", "note": "(stereo not given)", "% inhibition": 6}]}]}
